# In PubChem BioAssay:
# Activity calls are given as the source filed them.
# Experiment: plasmodial surface anion channel blockers, osmotic lysis – cell-based, P. falciparum Indochina, OD700, 2 h, primary screen (AID 1155);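 further: lysis reports solute entry through the parasite surface anion channel PSAC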
# Conditions: P. falciparum Indochina infected erythrocytes, higher = more signal, called active from +8 up or from −8 down
row,Compound,z-score
1,CC(C)[Si]1(C(C)C)O[C@@H](c2ccccc2)c2cc(-c3ccc(-c4ccc(Cl)c(Cl)c4)o3)nc(-c3ccccc3)c21,0.0805 (inactive)
2,OCCCC1=CC(c2cccs2)N(Cc2cc3c(cc2Br)OCO3)CC1 (stereo not given),0.887 (inactive)
3,CCOC(=O)C[C@H]1[C@H](OC(=O)c2ccc(C(=O)c3ccccc3)cc2)[C@@H](NC(=O)c2ccc3ccccc3c2)c2cc(OCCCO)ccc2N1C(=O)Cc1ccc(OC)cc1,0.448 (inactive)
4,C=C(CC1([C@@H](NP(=O)(c2ccccc2)c2ccccc2)[C@H]2C[C@@H]2CCCC)CC1)c1ccccc1,0.495 (inactive)
5,COc1cc(COC(C)=O)ccc1OC(C)=O,-0.983 (inactive)
6,C=C(CCCC)/C(=C/C[C@@H](OC(=O)c1ccncc1)c1ccc(OCCO)cc1)c1cc(C(=O)OC)ccc1OC,3.18 (inactive)
7,C=C(CCCC)C(=O)CC[C@@H](OC(=O)c1ccccc1-c1ccccc1C(=O)O)c1ccc(OCCO)cc1,1.73 (inactive)
8,COCCOC(=O)N1C(=O)[C@@]2(c3cc(C#CCC(C(=O)OC)C(=O)OC)ccc31)[C@H](C(=O)Nc1nc3ccccc3s1)[C@H]1C(=O)O[C@H](c3ccccc3)[C@H](c3ccccc3)N1[C@@H]2c1ccccc1OCCO,2.85 (inactive)
9,NC(=O)N1C(=O)C2C(C1=O)C1C=C(c3ccc(CO)cc3)C2C(c2cccs2)N1Cc1cccc(OC(F)(F)F)c1 (stereo not given),-0.687 (inactive)
10,COCCOC(=O)N1C(=O)[C@@]2(c3cc(C#CCNC(N)=O)ccc31)[C@H](C(=O)N1CCN(c3ncccn3)CC1)[C@H]1C(=O)O[C@H](c3ccccc3)[C@H](c3ccccc3)N1[C@@H]2c1ccc(OCCO)cc1,1.93 (inactive)
11,CCCc1cc2c(n1Cc1cc(F)cc(F)c1)C(C)C1CN(C(=O)c3ccccc3)C(C)(C(=O)OC)C21 (stereo not given),0.144 (inactive)
12,CCCC[C@@H]1C[C@H]1[C@@H](NC(=O)c1ccco1)c1ccc(-c2ccccc2)cc1,-0.912 (inactive)
13,C=CC[C@@]12N=C(c3ccc(OCCCO)cc3)O[C@@H]1c1ccccc1N(C)C2=O,32.3 (active)
14,COC(=O)[C@@]1(Cc2ccccc2)N=C(c2ccc(OCCCO)cc2)O[C@H]1c1ccccc1,12.2 (active)
15,COc1cccc(-c2cccc(=O)o2)c1,1.6 (inactive)
16,C=C[C@H](CO[Si](CC)(CC)CC)N(Cc1ccc(OC(C)=O)c(OC)c1)S(=O)(=O)c1ccc(Br)cc1,-0.231 (inactive)
17,NC(=O)NCC#Cc1ccc2c(c1)[C@]1(C(=O)N2)[C@H](c2ccc(O)cc2)N2[C@H](c3ccccc3)[C@H](c3ccccc3)OC(=O)[C@H]2[C@@H]1C(=O)O,0.179 (inactive)
18,COC(=O)C[C@H]1O[C@]2(C(=O)N(C)c3ccccc32)[C@@H](C)[C@@H]1[Si](C)(C)F,-0.562 (inactive)
19,O=C1C2C=CC(C(O)c3cc(C(F)(F)F)cc(C(F)(F)F)c3)N(n3cnnc3)C2C(=O)N1Cc1ccccc1 (stereo not given),1.11 (inactive)
20,Cc1nc2cc(Br)ccc2c(=O)o1,0.0276 (inactive)
21,C=C(CCCC)/C(=C/C[C@@H](OC(C)=O)c1ccc(OCCO)cc1)c1cnc2ccccc2c1,6.92 (inactive)
22,COc1cc2c(cc1O)C(C1CC1)N(Cc1sc3ccccc3c1Cl)CC2 (stereo not given),3.41 (inactive)
23,COc1cc2c(cc1O)C(c1cccs1)N(C)CC2 (stereo not given),1.17 (inactive)
24,CN1C=C(C(=O)OCCS(C)(=O)=O)C(C(=O)OCCS(C)(=O)=O)=CC(c2ccc(CO)cc2)=CC1C1CC1 (stereo not given),1.46 (inactive)
25,Cc1ccc(N2C(=O)c3ccccc3[C@@H](C(=O)NC3CC3)[C@@H]2c2ccc(CO)cc2)nc1,-0.325 (inactive)
26,O=C1C[C@@](C(=O)NCC(F)(F)F)(c2ccc([N+](=O)[O-])cc2)[C@@H](c2ccc(CO)cc2I)N1C1CCCCC1,1.79 (inactive)
27,Cc1ccc(S[C@]2(C(=O)NCCCN(C)C)CC(=O)N(Cc3cc(C(F)(F)F)cc(C(F)(F)F)c3)[C@@H]2c2ccc(CO)cc2)cc1,0.0808 (inactive)
28,C=C(COC)/C(=C/C[C@@H](OC(=O)c1ccncc1)c1ccc(CO)o1)c1cc(C(=O)OC)ccc1OC,0.453 (inactive)
29,C=C[C@H](OC)[C@@H](OC(=O)Nc1ccc(OC)cc1)c1ccc(O)c(F)c1,0.484 (inactive)
30,COCCOC(=O)N1C(=O)[C@@]2(c3cc(C#CC4(O)CCCCCC4)ccc31)[C@H](c1ccccc1OCCO)N1[C@H](c3ccccc3)[C@H](c3ccccc3)OC(=O)[C@H]1[C@@H]2C(=O)N1CCN(c2ncccn2)CC1,1.31 (inactive)
